This is an account of results in PubChem BioAssay (NCATS).

Molecules are shown by their SMILES. “And” between values parts separate entries of the source, which are not always exact repeats. Identical values can stand only once. Records with an inconclusive call do not appear. The source made the active and inactive calls. Calls follow the shape of the dose curve; as a rule, active = well fitted curve in the direction sought with a large enough effect; inconclusive = small, poorly fitted or top-dose-only effect, or another doubt; inactive = no such curve, though single readings can be large; an effect the other way counts as inactive or inconclusive.

Test [1] in a line: qHTS of pediatric cancer cell lines to identify multiple opportunities for drug repurposing: Primary screen for A673 cells (AID 1347092). Also: nearly all actives have a fitted effect of over 45% in size. Also: potency is read from the fitted curve at half-maximal effect. The gist of the method: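 A673 cells (500-1,000 cells/well) were treated 48 hours at 37 degrees C with compounds at 11-point (0.78 nM to 46 µM) or 8-point (0.59 nM to 46 µM) dilutions. Viability read by CellTiter-Glo luminescence; concentration-response curves fitted.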
Background: qHTS replaces the single test concentration by a dilution series.

Test [2] is described as follows: qHTS of pediatric cancer cell lines to identify multiple opportunities for drug repurposing: Primary screen for SK-N-MC cells (AID 1347093). Also: potency is read from the fitted curve at half-maximal effect. The gist of the method: (§1)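 Metabolically active cells were quantified by ATP-dependent luminescence (CellTiter-Glo, 15 min at room temperature) following 48 h treatment. Cells had been plated at 500-1,000 per well and settled for 5 h beforehand.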

Test [3] is described as follows: qHTS of pediatric cancer cell lines to identify multiple opportunities for drug repurposing: Primary screen for BT-37 cells (AID 1347094). Also: potency is read from the fitted curve at half-maximal effect. The method in brief:
(§2)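 Phenotypic viability qHTS, 48 h compound exposure, CellTiter-Glo luminescence read-out; multi-concentration dosing so that potency and efficacy derive directly from the primary screen's curves.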

The nature of test [4]: qHTS of pediatric cancer cell lines to identify multiple opportunities for drug repurposing: Primary screen for NB-EBc1 cells (AID 1347095). Also: potency is read from the fitted curve at half-maximal effect. The gist of the method:
as §2

The nature of test [5]: qHTS of pediatric cancer cell lines to identify multiple opportunities for drug repurposing: Primary screen for U-2 OS cells (AID 1347096). Also: nearly all actives have a fitted effect of over 50% in size. Also: potency is read from the fitted curve at half-maximal effect. The method in brief: (§3)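 Cells (500-1,000/well) in growth media were settled 5 h at 37 degrees C, then given compounds for 48 h. Viability was read as CellTiter-Glo luminescence. Primary runs used MIPE at 11 points (0.78 nM-46 µM) and NPC at 8 points (0.59 nM-46 µM); follow-ups used 11 points.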

Test [6] is described as follows: qHTS of pediatric cancer cell lines to identify multiple opportunities for drug repurposing: Primary screen for Saos-2 cells (AID 1347097). Also: nearly all actives have a fitted effect of over 40% in size. Also: potency is read from the fitted curve at half-maximal effect. The gist of the method:
as §2

Test [7] is described as follows: qHTS of pediatric cancer cell lines to identify multiple opportunities for drug repurposing: Primary screen for SK-N-SH cells (AID 1347098). Also: nearly all actives have a fitted effect of over 65% in size. Also: potency is read from the fitted curve at half-maximal effect. The gist of the method: (§4)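 Cells (500-1,000/well) rested 5 h, then received compounds for 48 h; metabolically active cells were measured by CellTiter-Glo luminescence. Final concentrations spanned up to 46 µM (MIPE, 11-point) or 0.59 nM-46 µM (NPC, 8-point) in primary screens, 11-point in follow-ups.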

The nature of test [8]: qHTS of pediatric cancer cell lines to identify multiple opportunities for drug repurposing: Primary screen for NB1643 cells (AID 1347099). Also: nearly all actives have a fitted effect of over 50% in size. Also: potency is read from the fitted curve at half-maximal effect. The method in brief: as §2
A short description of test [9]: qHTS of pediatric cancer cell lines to identify multiple opportunities for drug repurposing: Primary screen for LAN-5 cells (AID 1347100). Also: potency is read from the fitted curve at half-maximal effect. The method in brief: as §3
Test [10] is described as follows: qHTS of pediatric cancer cell lines to identify multiple opportunities for drug repurposing: Primary screen for BT-12 cells (AID 1347101). Also: nearly all actives have a fitted effect of over 25% in size. Also: potency is read from the fitted curve at half-maximal effect. The gist of the method:
as §4

The nature of test [11]: qHTS of pediatric cancer cell lines to identify multiple opportunities for drug repurposing: Primary screen for Rh18 cells (AID 1347102). Also: nearly all actives have a fitted effect of over 65% in size. Also: potency is read from the fitted curve at half-maximal effect. The method in brief: as §3
The nature of test [12]: qHTS of pediatric cancer cell lines to identify multiple opportunities for drug repurposing: Primary screen for OHS-50 cells (AID 1347103). Also: nearly all actives have a fitted effect of over 40% in size. Also: potency is read from the fitted curve at half-maximal effect. The method in brief:
as §4

A short description of test [13]: qHTS of pediatric cancer cell lines to identify multiple opportunities for drug repurposing: Primary screen for RD cells (AID 1347104). Also: nearly all actives have a fitted effect of over 55% in size. Also: potency is read from the fitted curve at half-maximal effect. The method in brief:
as §2

A short description of test [14]: qHTS of pediatric cancer cell lines to identify multiple opportunities for drug repurposing: Primary screen for MG 63 (6-TG R) cells (AID 1347105). Also: nearly all actives have a fitted effect of over 50% in size. Also: potency is read from the fitted curve at half-maximal effect. The gist of the method: as §2
Test [15] is described as follows: qHTS of pediatric cancer cell lines to identify multiple opportunities for drug repurposing: Primary screen for control Hh wild type fibroblast cells (AID 1347106).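 Also: series mostly up to about 46 µM; a drop in luminescence marks cytotoxicity and a rise apparent proliferation; nearly all actives have a fitted effect of over 55% in size.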 The gist of the method:
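Viability after 48 h compound treatment at 37C, 500-1,000 cells/well, read as ATP luminescence with CellTiter-Glo. Primary screens used 11-point (MIPE, 0.78 nM-46 µM) or 8-point (NPC, 0.59 nM-46 µM) final concentrations; follow-up screens used 11-point dilutions.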

Test [16] can be described thus: qHTS of pediatric cancer cell lines to identify multiple opportunities for drug repurposing: Primary screen for Rh30 cells (AID 1347107). Also: series mostly up to about 46 µM; nearly all actives have a fitted effect of over 75% in size. The gist of the method:
as §3

A short description of test [17]: qHTS of pediatric cancer cell lines to identify multiple opportunities for drug repurposing: Primary screen for Rh41 cells (AID 1347108). Also: nearly all actives have a fitted effect of over 70% in size. Also: potency is read from the fitted curve at half-maximal effect. The gist of the method:
as §2

Test [18] can be described thus: qHTS of pediatric cancer cell lines to identify multiple opportunities for drug repurposing: Confirmatory screen for BT-12 cells (AID 1347112). Also: nearly all actives have a fitted effect of over 55% in size. The gist of the method: as §3
Test [19] is described as follows: qHTS of pediatric cancer cell lines to identify multiple opportunities for drug repurposing: Confirmatory screen for SK-N-MC cells (AID 1347111).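 Also: potency is read from the fitted curve at half-maximal effect; cells exposed to compound for 48 h before the readout; nearly all actives have a fitted effect of over 70% in size.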 The method in brief: as §1

For the compound `N[C@@H]1CONC1=O`, the Potency entry in test [1], in [2], in test [3], in test [4], in test [5] and in [6] was “inactive” in each case. The Potency entry in test [7], in test [8], in [9], in test [10], in [11] and in test [12] was “inactive” throughout. Further, the Potency result in test [13], in test [14], in test [15], in test [16] and in [17] was “inactive” in each case.
For the compound `Nc1ccc(S(=O)(=O)Nc2ccnn2-c2ccccc2)cc1`, the Potency entry in [1], in test [2], in test [3], in [4], in test [5] and in test [6] was “inactive” each time. For the same compound, the Potency entry in test [7], in [8], in test [9], in test [10], in test [11] and in test [12] was “inactive” throughout. Also, the Potency entry in [13], in test [14], in test [15], in test [16] and in test [17] was “inactive” in each case.
`O=C(Nc1nc2ccccc2n1CCN1CCOCC1)c1cccc([N+](=O)[O-])c1`: the Potency in test [1] is 3.72 µM (active); in [2], 3.32 µM (active); in [3] it was 7.69 µM (active); in [4], 7.43 µM (active); in test [7], 24.1 µM (active); in [8] it was 7.43 µM (active). The Potency in test [9] is 3.72 µM (active); in test [10] it was 21.7 µM (active); in [12] it was 9.68 µM (active); in [17], 18.7 µM (active). The Potency result in test [5] and in test [15] was “inactive” throughout.
On to `Cc1cc(SCc2sc(-c3ccc(C(F)(F)F)cc3)nc2C)ccc1OCC(=O)O`, for which the Potency entry in test [1], in test [3], in [4], in [5], in test [6] and in test [9] was “inactive” throughout. Moreover, the Potency result in test [11], in test [13], in [14], in test [15] and in test [16] was “inactive” in each case. Besides, in [2], the Potency was 18.7 µM (active).
On to `COc1ccc(-c2oc3cc(OC)ccc3c2C(=O)c2ccc(C#N)cc2)cc1`, for which the Potency is 0.0935 µM (active) in test [1]; 4.18 µM (active) in test [2]; 0.685 µM (active) in test [3]; 7.43 µM (active) in [4]; 24.1 µM (active) in test [7]; 0.833 µM (active) in [9]. The Potency in [10] is 1.09 µM (active); in test [12], 0.968 µM (active). Also, the Potency entry in test [5], in test [11], in [15], in [16] and in test [18] was “inactive” in each case.
For the compound `CC(=O)Oc1ccccc1C(=O)O`, the Potency result in test [1], in [2], in test [3], in test [4], in [5] and in [6] was “inactive” throughout. Besides, the Potency result in test [7], in test [8], in test [9], in [10], in [11] and in [12] was “inactive” throughout. Also, the Potency entry in test [13], in test [14] and in test [15] was “inactive” in each case.
With `O=C1CCC(N2C(=O)c3ccccc3C2=O)C(=O)N1` (configuration not stated), the Potency result in [1], in test [2], in test [3], in test [4], in test [5] and in [6] was “inactive” in each case. Also, the Potency result in test [7], in [8], in test [9], in test [10], in test [11] and in [12] was “inactive” in each case. In addition, the Potency entry in [13], in test [14], in test [15], in test [16] and in [17] was “inactive” in each case.
Take `CC(C=CC1=C(C)CCCC1(C)C)=CC=CC(C)=CC(=O)O`: the Potency is 14.8 µM (active) and 296 nM (active) in test [1]; 8.33 µM (active) and 1.48 µM (active) in test [2]; 0.344 µM (active) in test [12]; 9.35 µM (active) in [14]. For the same compound, the Potency result in [3], in [4], in test [5], in test [7], in [9] and in [10] was “inactive” each time. Moreover, the Potency result in test [11], in test [16] and in test [18] was “inactive” throughout.
With `CS(=O)(=O)c1cccc(CNc2nc(Nc3ccc4c(c3)CCC(=O)N4)ncc2C(F)(F)F)c1`, the Potency was 14.8 µM (active) in test [1]; 7.43 µM (active) in test [2]; 27.3 µM (active) in [3]; 14.8 µM (active) in [4]; 18.7 µM (active) in test [5]; 16.6 µM (active) in test [6]. Further, the Potency in [7] was 24.1 µM (active); in test [8], 16.6 µM (active); in [9], 3.32 µM (active); in [12] it was 6.11 µM (active); in test [13], 16.6 µM (active); in [14], 11.8 µM (active). Further, the Potency result in [15] was “inactive”.
Consider `COc1cc2nccc(Oc3ccc(NC(=O)NC4CC4)c(Cl)c3)c2cc1C(N)=O`, for which the Potency in test [1] is 0.469 µM (active); in test [2], 0.935 µM (active); in [3] it was 1.37 µM (active); in [4], 0.0935 µM (active); in test [7], 1.52 µM (active); in [8] it was 2.96 µM (active). In addition, the Potency was 0.372 µM (active) in [9]; 6.85 µM (active) in test [10]; 5.26 µM (active) in [11]; 14.8 µM (active) in test [13]; 5.9 µM (active) in test [17]; 26.1 µM (active) in test [19]. In addition, the Potency entry in test [5] and in [16] was “inactive” throughout.
As for `c1ccc([C@H]2CN3CCSC3=N2)cc1`, the Potency result in test [1], in test [2], in [3], in test [4], in test [5] and in [6] was “inactive” throughout. Also, the Potency entry in test [7], in test [8], in test [9], in test [10], in test [11] and in test [12] was “inactive” throughout. Moreover, the Potency result in [13], in test [14], in [15], in [16] and in test [17] was “inactive” in each case.
Regarding `Cc1cc2c(C(C)C)c(O)c(O)c(C=O)c2c(O)c1-c1c(C)cc2c(C(C)C)c(O)c(O)c(C=O)c2c1O`, the Potency in test [1] was 23.5 µM (active); in test [2], 5.96 µM (active) and 9.35 µM (active); in test [3], 15.5 µM (active) and 24.3 µM (active); in test [4], 3.76 µM (active) and 2.96 µM (active); in [6] it was 8.41 µM (active) and 16.6 µM (active); in test [8], 8.41 µM (active) and 7.43 µM (active). Besides, the Potency in test [9] was 3.35 µM (active) and 11.8 µM (active); in test [10] it was 13.8 µM (active) and 19.3 µM (active); in test [11] it was 23.5 µM (active); in test [12], 11 µM (active) and 19.3 µM (active); in test [13] it was 26.6 µM (active) and 29.6 µM (active); in [14], 21.1 µM (active) and 23.5 µM (active). Moreover, in [17], the Potency was 16.8 µM (active) and 18.7 µM (active). For the same compound, the Potency result in test [5] and in test [15] was “inactive” throughout.
`CC(C)NCC(O)COc1ccc(COCCOC(C)C)cc1` (configuration not stated): the Potency entry in test [1], in test [2], in [3], in test [4], in [5] and in [6] was “inactive” each time. For the same compound, the Potency entry in test [7], in [8], in test [9], in test [10], in [11] and in test [12] was “inactive” each time. Further, the Potency entry in test [13], in test [14], in [15], in test [16] and in [17] was “inactive” each time.
